Source: PubChem BioAssay
Rab9 promoter act – activators of Rab9 promoter. Huh7 Rab9 promoter-luciferase reporter, luminescence, 24 h. Potency, µM (titrated, usually from 9.22 µM), for the others: at the top dose activation, negative = inhibition, most hits filed as activators. 320,000 tested, 2.8% active. AID 485297; also: % of control where 0% means no effect; nearly all actives have a fitted effect of over 60% in size
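Rab9 promoter-driven luciferase in stably transfected Huh7 cells; 1500 cells/well rested 2 h, exposed to compound in DMSO for 24 h at 37 °C, 5% CO2. Luminescence read 10 min after adding luciferase reagent at ambient temperature.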
Luc counter – Kinase-Glo luciferase inhibition (counter-screen); Q27757; Kinase-Glo luciferase, ATP luminescence, 8 min; Potency, µM (titrated, usually from 38.3 µM), for inactives: at the top dose activity change, negative = inhibition, most hits filed as inhibitors; 200,000 tested, 0.28% active; AID 1379; also: % is scaled to controls: 0 for no effect and ±100 for the full control effect; nearly all actives have a fitted effect of over 60% in size
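Compound is pinned into ATP-containing buffer (10 uM ATP, imidazole pH 7.2, 7 mM MgCl2). Kinase-Glo luciferase reagent is then added. Light output is recorded following an 8-min room-temperature incubation.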
SMN2 splice enh – enhancers of SMN2 splice variant expression | HEK293 SMN2-luciferase splicing reporter, luminescence, 30-36 h | Potency, µM (top dose mostly 46.1 µM), for the others: at the top dose activity change, positive = activation, usual class: activators | 210,000 tested, 2.8% active; also: % of control where 0% means no effect; nearly all actives have a fitted effect of over 55% in size
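HEK293 cells carry an SMN2 […]–luciferase reporter in which exon 7 inclusion puts luciferase in frame. Cells were plated 10-12 h before compound addition, then incubated 30-36 h at 37C. ONE-Glo luminescence was read; sodium butyrate at 4.5 mM final served as control.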
NPC1 promoter act – activates the NPC1 promoter | Huh7 NPC1 promoter luciferase reporter, 24 h | Potency, µM (top dose mostly 9.22 µM), for the others: at the highest dose activation, most hits filed as activators | 320,000 tested, 2.4% active | AID 485313; also: % of control where 0% means no effect; nearly all actives have a fitted effect of over 60% in size
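In 1536-well qHTS, Huh7 cells harboring an NPC1 promoter–luciferase construct received compound for 24 h; activation was quantified by luminescence following luciferase reagent addition.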
FLuc modulator – firefly luciferase modulation, counter-screen for miR-21 project; AID 588342; Potency, µM (highest dose often 57.5 µM), for inactives: top-dose activity change, negative = inhibition, hits mostly inhibitors; P08659; purified FLuc, Km substrates, luminescence inhibition; 360,000 tested, 6.9% active;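 also: plate controls were vehicle for no effect and reference inhibitor for full effect; nearly all actives have a fitted effect of over 55% in size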
Target sequence (P08659 whole entry, looked up): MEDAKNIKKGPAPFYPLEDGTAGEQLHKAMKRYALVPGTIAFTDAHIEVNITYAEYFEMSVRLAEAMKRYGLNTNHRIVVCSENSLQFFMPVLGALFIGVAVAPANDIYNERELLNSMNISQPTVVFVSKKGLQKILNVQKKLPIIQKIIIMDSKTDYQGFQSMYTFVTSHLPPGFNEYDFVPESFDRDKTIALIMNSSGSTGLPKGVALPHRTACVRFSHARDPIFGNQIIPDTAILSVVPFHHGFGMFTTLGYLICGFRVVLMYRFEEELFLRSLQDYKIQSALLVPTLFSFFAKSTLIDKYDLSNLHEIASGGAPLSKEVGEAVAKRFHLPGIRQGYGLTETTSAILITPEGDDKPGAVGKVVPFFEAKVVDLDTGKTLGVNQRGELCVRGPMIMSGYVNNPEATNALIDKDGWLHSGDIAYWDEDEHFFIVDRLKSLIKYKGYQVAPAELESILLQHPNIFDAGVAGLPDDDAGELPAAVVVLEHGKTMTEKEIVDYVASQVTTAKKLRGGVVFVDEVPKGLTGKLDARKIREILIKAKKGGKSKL
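Biochemical qHTS of compounds, final roughly 60 µM downward over six points, against 10 nM purified firefly luciferase using Km concentrations of substrates (10 uM D-luciferin, 10 uM ATP) in Tris acetate pH 7.5 buffer; luminescence output.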
The depositor's hits bear a star; ? = inconclusive; · = no result shown; [ ] = dose if it differs, or a comment. This is a sample that favours compounds with a hit; in the whole collection about 7.3% have one here. Calls follow the shape of the dose curve; as a rule, active = well fitted curve in the direction sought with a large enough effect; inconclusive = small, poorly fitted or top-dose-only effect, or another doubt; inactive = no such curve, though single readings can be large; an effect the other way counts as inactive or inconclusive. Potency is read from the fitted curve at half-maximal effect.

SMILES | Rab9 promoter act | Luc counter | SMN2 splice enh | NPC1 promoter act | FLuc modulator
O=C(OCC1COc2ccccc2O1)c1c(F)cccc1F (configuration not stated) | 10% | · | · | -1% | 15µM*
COc1ccc(OC)c(-c2csc(NC(=O)c3ccc(F)cc3)n2)c1 | 6% | · | · | ? | 11µM*
N[C@@](CCc1ccccc1)(C(=O)O)c1ccccc1 | · | -1%[7.66 µM] | -10%[9.22 µM] | · | ·
COc1ccc(-c2nc3c4cnn(-c5ccccc5F)c4ncn3n2)cc1 | · | · | 16% | · | ?
NC(=O)C1CCCN(C(=O)c2ccc(S(=O)(=O)N3CCCCCC3)cc2)C1 (configuration not stated) | -6% | · | · | -1% | -1%
C=CCNC(=O)C1CC(=O)N(c2ccc(OCC(=O)Nc3ccc(C)cc3)cc2)C1 (configuration not stated) | -1% | 2% | 0% | 0% | 0%
CCc1ccc(OCC(=O)NC2CCCCC2)c(Br)c1 | 5% | · | · | -2% | 3%
COc1ccc(OCC(=O)Nc2ccc(NC(=O)c3cccs3)cc2)cc1 | 3% | · | · | 1% | 4%
COc1ccc(Nc2nc(NCC3CCCO3)c3ccccc3n2)c(OC)c1 (configuration not stated) | -6% | 0% | -44% | -3% | 24µM*
CC(C)OC(=O)CSc1nc2c(cc1C#N)CCCCC2 | ? | 0% | ? | ? | -2%
C=CCN=Cc1c(C)[nH]n(-c2ccccc2)c1=O | 3.5µM* | -1% | ? | 29% | ?
Cn1c(=O)c(C(=O)Nc2ccccn2)c(O)c2ccccc21 | 2.8µM* | · | · | ? | 4.8µM*
O=C(c1cnsn1)N1CCC(CO)(Cc2cccc(F)c2)CC1 | 3.2µM* | 3% | · | ? | 13µM*
Cc1ccc(C(=O)N/N=C/C2=Cc3ccccc3OC2C)cc1 (configuration not stated) | 28% | -2% | ? | 22% | 3µM*
CC(C)CCn1c(O)c(N=Nc2ccccn2)c2ccccc21 | 1% | -2% | -9%[1.84 µM] | -4% | -19%
CC(C)C[C@H](N)C(=O)O | · | -2%[7.66 µM] | 12%[9.22 µM] | · | ·
Cc1ccc(C(=O)ONc2ccc(N=O)cc2)cc1 | -1% | 13µM* | -8% | 1% | 0.03µM*
COc1ccc(C(=O)OCC(=O)c2ccc[nH]2)cc1 | ? | · | · | ? | 27µM*
Cc1ccc(-c2csc(NC(=O)c3ccco3)n2)cc1C | 4µM* | · | · | 2.2µM* | 8.5µM*
O=C(CSc1nc2c([nH]c3ccccc32)c(=O)n1-c1cccc(Cl)c1)NCc1ccccc1 | · | · | · | · | -4%
CCOc1ccccc1NC(=O)Cn1c(=O)n(-c2ccc(C)c(C)c2)c(=O)c2oc3ccccc3c21 | · | · | · | · | 2%
Cc1ccc(-n2c(C)cc(/C=N/NC(=O)c3ccc(CN4CCOCC4)cc3)c2C)cc1 | -1% | -2% | -32% | -3% | 15µM*
Cc1nn(-c2ccccc2)c(N)c1N=Nc1cccc(S(=O)(=O)N2CCOCC2)c1 | -6% | · | · | -8% | ?
CN(C)CCCN=Cc1c(-c2ccccc2)[nH]n(-c2nc3ccccc3s2)c1=O | -3% | -1% | · | -6% | -13%
Cc1cccc(C(=O)NC2=NCCS2)c1 | 0.71µM* | -20% | · | 1.3µM* | 8.5µM*
SMILES | Rab9 promoter act | Luc counter | SMN2 splice enh | NPC1 promoter act | FLuc modulator
Cc1ccc(NC(=O)Cn2c(=O)ccc3cc(S(=O)(=O)N4CCC(C)CC4)ccc32)cc1Cl | · | · | · | · | -6%
Cc1ccccc1Cn1ccc(-c2ccc3c(c2)OCO3)n1 | 29% | -1% | 5% | ? | 15µM*
Cc1cc(-n2nnc3ccccc32)nc2ccccc12 | -3% | 3% | 0.22µM* | 2% | -10%
COc1ccc(C(=O)SC2=NCCS2)cc1OC | 2% | · | · | 0% | 1%
COc1ccc(-n2ccn(Cc3ccccc3Cl)c(=O)c2=O)cc1OC | · | · | · | · | -1%
O=C(N/N=C/c1c[nH]c2ccccc12)c1cc(Cl)ccc1O | 14% | · | · | 21% | 17µM*
COc1ccc(NC(=O)c2cc3c([nH]c2=O)CC(c2ccccc2)CC3=O)cc1 (configuration not stated) | · | · | · | · | -2%
COc1ccc(CNC(=O)C2CCN(Cc3nc(-c4ccc(Cl)cc4)oc3C)CC2)cc1 | · | · | 6% | · | -18%
Cc1cccc(NC(=O)CSc2nc3ccccc3c3nc(CCn4cncc4C)nn23)c1 | · | · | · | · | -2%
COc1cc2c(cc1OC)C1O[C@](c3ccsc3)(C2)Oc2cc(-c3ccccc3)oc(=O)c21 | 3%[1.84 µM] | · | · | -2%[1.84 µM] | 1%[11.5 µM]
Cc1ccc(OCCCCn2c(-c3ccc(Cl)cc3)nc3ccccc3c2=O)cc1 | · | · | -19% | · | -1%
O=C(O)c1cc2c(=O)c3ccccc3oc2nc1C(F)(F)F | -4%[1.84 µM] | · | · | -6% | 2%
Cc1nc2c(-c3ccccc3)c(C)nn2c(C)c1CCC(=O)NCc1ccc(Cl)cc1 | · | · | -3% | · | -1%
Cc1nn(-c2ccccc2)c(Cl)c1/C=N/NC(=O)OC(C)(C)C | 2µM* | 5% | 18µM* | 2.8µM* | 15µM*
Cc1ccc(Cl)cc1N1CCN(C(=O)c2sc3nc4n(c(=O)c3c2C)CCC4)CC1 | · | · | · | · | -1%
CCOC(=O)CNC(=O)c1ccc(OCC(F)(F)F)cc1 | 2µM* | ? | 13µM* | ? | ?
Cc1cc(C)nc(Nc2ccc(F)cc2)n1 | -3% | · | · | -4% | 1%
COc1ccc(C(=O)N2CCN(C(=O)COc3ccc(Br)cc3)CC2)cc1OC | · | · | 5% | · | 17µM*
CCOC(=O)C(=O)Nc1cccc(C(=O)OCC)c1 | -1% | 0% | 9% | -1% | -9%
Cc1cccc(C(=O)NNc2ncnc3c2cnn3-c2ccc(C)cc2C)c1 | · | · | · | · | -8%
CCCCOc1ccc(C2c3c(oc4ccccc4c3=O)C(=O)N2c2nc(C)c(C(=O)OCC)s2)cc1OC (configuration not stated) | · | · | -7% | · | -1%
CCOc1cc(/C=C2\NC(=O)NC2=O)cc([N+](=O)[O-])c1O | 1% | · | · | 2% | -10%
Cc1ccc(C(=O)NC(=S)NCC2CCCO2)cc1 (configuration not stated) | ? | -2% | 14µM* | 2.8µM* | 17µM*
COc1ccc(N2C(=O)C3C4C=CC(C5CC45)C3C2=O)c([N+](=O)[O-])c1 (configuration not stated) | -7% | 0% | -13% | -2% | ?
Cc1cc(C)cc(N2Cc3ccccc3C2)c1 | 4% | 1% | 4% | 0% | -4%
